# According to PubChem BioAssay AID890 (National Center for Advancing Translational Sciences (NCATS), 2007):
# Activity calls are given as the source filed them. Calls come from the whole dose curve; as a rule, active = well fitted activation curve with a large enough effect; inactive = flat fitted curve, though single readings scatter.
# Assay: Confirmation Concentration-Response Assay for Epigenetic Modulators
# Details: murine C127i cells, silenced GFP reporter derepression, imaging
# Source text: NIH Molecular Libraries Screening Centers Network [MLSCN] NIH Chemical Genomics Center [NCGC] MLSCN Grant: 1 X01 MH079860-01 Assay Provider: Elisabeth D. Martinez, University of Texas SW Medical Center NCGC Assay Overview: The Locus Derepression assay detects the derepression of a GFP reporter that is stably integrated in a region of the genome of murine c127i mammary cells that is presumably silenced. GFP transcription in this construct is controlled by a CMV promoter, which normally is strong and constitutively active. However, this line was selected for lack of constitutive expression of the GFP protein. GFP production can be induced by incubating the cells with histone deacetylase or DNA methyltransferase inhibitors. Compounds that cause derepression of the locus to express GFP are identified by enumerating GFP positive cells using a laser-scanning microplate cytometer.
# NCGC Assay Protocol Summary: Two hundred and fifty cells in 5 uL per well were dispensed into black, clear-bottom 1536-well plates. Twenty-three nL compound was transferred to the assay plate and cells were incubated 30 hours at 37 C. […]
smiles,measurement,value
CN1CSC(=S)N(C)C1,Potency,7.95 µM (active)
